Unmarked numbers belong to inactive results. Results filed as inconclusive are left out. Active and inactive are the calls of the source. Calls come from the whole dose curve; as a rule, active = well fitted curve in the direction sought with a large enough effect; inconclusive = small, poorly fitted or top-dose-only effect, or another doubt; inactive = no such curve, though single readings can be large; an effect the other way counts as inactive or inconclusive.

Experiment [1] deals with Nanoluciferase (engineered Oplophorus gracilirostris luciferase). Briefly: Primary Nanoluciferase (NLuc) qHTS assay for identification of artifact compounds. (AID 1845222).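 Note: NLuc secreted into diluted conditioned medium of S16 cells.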 Put shortly: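 qHTS format, against NLuc in S16 cell-conditioned medium. Nano-Glo substrate 1:100 was added after 15 min at room temperature. Luminescence was taken after a further 5 min.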
Background: Quantitative high-throughput screening tests each substance at several concentrations.

A short description of experiment [2]: Primary redox qHTS assay for identification of artifact compounds. (AID 1845223). Put shortly:
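Amplex Red (25 uM) and HRP (250 mU/mL) in HBSS, with compounds for 15 min, then 250 uM DTT for 30 min, room temperature, dark. Fluorescence 525/598 nm read; normalized to DMSO and 10 uM DA3003; Hill fit.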

Experiment [3] is described as follows: Quantitative High-Throughput drug screen in 47 multiple myeloma cell lines against the NCATS MIPE library collection: FR4_PLB cell viability assay (AID 1918924; note: nearly all actives have a fitted effect of over 35% in size; note: potency is the fitted concentration of half-maximal effect). In a few lines: (§1)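 Inhibition of cell viability is measured here. Each line was plated at 500 cells per well, treated with MIPE 4.0 drugs, kept 48 hours at 37C, then assayed for ATP content by CellTiter-Glo luminescence.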

Experiment [4] is described as follows: Quantitative High-Throughput drug screen in 47 multiple myeloma cell lines against the NCATS MIPE library collection: Delta47_JCRB cell viability assay (AID 1918925; note: nearly all actives have a fitted effect of over 45% in size; note: potency is the fitted concentration of half-maximal effect). In a few lines: (§2)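 Primary qHTS used for cherry-picking: cells at 500/well, library compounds for 48 h (37C, 5% CO2), luminescent ATP assay.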
The nature of experiment [5]: Quantitative High-Throughput drug screen in 47 multiple myeloma cell lines against the NCATS MIPE library collection: ARD_JJKsccE7 cell viability assay (AID 1918929; note: potency is the fitted concentration of half-maximal effect). In a few lines:
as §2

Experiment [6] in a line: Quantitative High-Throughput drug screen in 47 multiple myeloma cell lines against the NCATS MIPE library collection: KHM11_PLB cell viability assay (AID 1918962). Note: nearly all actives have a fitted effect of over 35% in size. Note: potency is the fitted concentration of half-maximal effect. Put shortly: as §1
Experiment [7] in a line: Quantitative High-Throughput drug screen in 47 multiple myeloma cell lines against the NCATS MIPE library collection: INA6_PLB cell viability assay (AID 1918965; note: nearly all actives have a fitted effect of over 55% in size; note: potency is the fitted concentration of half-maximal effect). In a few lines:
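qHTS of the MIPE 4.0 collection: 500 myeloma cells/well, 48 h drug exposure at 37C in 5% CO2, then CellTiter-Glo for 5 min at room temperature before luminescence reading.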

A short description of experiment [8]: Quantitative High-Throughput drug screen in 47 multiple myeloma cell lines against the NCATS MIPE library collection: H1112_PLB cell viability assay (AID 1918967; note: nearly all actives have a fitted effect of over 30% in size; note: potency is the fitted concentration of half-maximal effect). In a few lines:
as §2

A short description of experiment [9]: Quantitative High-Throughput drug screen in 47 multiple myeloma cell lines against the NCATS MIPE library collection: KMS12BM_JCRB cell viability assay (AID 1918971). Note: nearly all actives have a fitted effect of over 35% in size. Note: potency is the fitted concentration of half-maximal effect. Put shortly:
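Viability readout: CellTiter-Glo luminescence following 5 min room-temperature incubation with reagent. Prior exposure: 48 h, 37C, humidified 5% CO2, 500 cells per well.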

A short description of experiment [10]: Quantitative High-Throughput drug screen in 47 multiple myeloma cell lines against the NCATS MIPE library collection: AMO1_DSMZ cell viability assay (AID 1918927; note: nearly all actives have a fitted effect of over 30% in size; note: potency is the fitted concentration of half-maximal effect). In a few lines:
as §2

A short description of experiment [11]: Quantitative High-Throughput drug screen in 47 multiple myeloma cell lines against the NCATS MIPE library collection: Karpas620_DSMZ cell viability assay (AID 1918959). Note: nearly all actives have a fitted effect of over 30% in size. Note: potency is the fitted concentration of half-maximal effect. Put shortly: as §1
A short description of experiment [12]: Quantitative High-Throughput drug screen in 47 multiple myeloma cell lines against the NCATS MIPE library collection: KMM1_JCRB cell viability assay (AID 1918960). Note: nearly all actives have a fitted effect of over 30% in size. Note: potency is the fitted concentration of half-maximal effect. Put shortly:
(§3)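 Here, 48 h treatment with MIPE 4.0 agents at 37 °C preceded an ATP luminescence read. Plating density was 500 cells per well.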

Experiment [13] in a line: Quantitative High-Throughput drug screen in 47 multiple myeloma cell lines against the NCATS MIPE library collection: JIM3_ECACC cell viability assay (AID 1918963; note: nearly all actives have a fitted effect of over 35% in size; note: potency is the fitted concentration of half-maximal effect). Put shortly:
as §1

The nature of experiment [14]: Quantitative High-Throughput drug screen in 47 multiple myeloma cell lines against the NCATS MIPE library collection: Karpas25_ECACC cell viability assay (AID 1918968; note: nearly all actives have a fitted effect of over 35% in size; note: potency is the fitted concentration of half-maximal effect). In a few lines:
as §2

A short description of experiment [15]: Quantitative High-Throughput drug screen in 47 multiple myeloma cell lines against the NCATS MIPE library collection: EJM_DSMZ cell viability assay (AID 1918926; note: nearly all actives have a fitted effect of over 30% in size; note: potency is the fitted concentration of half-maximal effect). Put shortly: as §2
Experiment [16] can be described thus: Quantitative High-Throughput drug screen in 47 multiple myeloma cell lines against the NCATS MIPE library collection: JIM1_ECACC cell viability assay (AID 1918964; note: potency is the fitted concentration of half-maximal effect). In a few lines: as §2
A short description of experiment [17]: Quantitative High-Throughput drug screen in 47 multiple myeloma cell lines against the NCATS MIPE library collection: JJN3_DSMZ cell viability assay (AID 1918966; note: nearly all actives have a fitted effect of over 50% in size; note: potency is the fitted concentration of half-maximal effect). In a few lines: as §2
A short description of experiment [18]: Quantitative High-Throughput drug screen in 47 multiple myeloma cell lines against the NCATS MIPE library collection: ARP1_JJKsccF8 cell viability assay (AID 1918928; note: nearly all actives have a fitted effect of over 40% in size; note: potency is the fitted concentration of half-maximal effect). In a few lines: as §3
Experiment [19] in a line: Quantitative High-Throughput drug screen in 47 multiple myeloma cell lines against the NCATS MIPE library collection: KMS27_JCRB cell viability assay (AID 1918970). Note: nearly all actives have a fitted effect of over 30% in size. Note: potency is the fitted concentration of half-maximal effect. As to conditions: KMS27 myeloma cells, CellTiter-Glo ATP viability, 48 h; viability (% of DMSO): at 45.8 µM (top of the series). In a few lines:
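Each line is seeded at 500 cells per well and treated with library compounds for 48 hours under 37 °C, 5% CO2. CellTiter-Glo is then added for 5 min at room temperature before median relative luminescence is recorded.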

As to `O=C(O)CCNc1cc(N2CCc3ccccc3CC2)nc(-c2ccccn2)n1`, the Potency result in experiment [1], in [3], in [4], in experiment [5], in experiment [6] and in [8] was “inactive” each time. In experiment [2], the compound was classed as inactive. The Potency was 16.6 µM (active) in experiment [7] and 0.0372 µM (active) in experiment [9].
Regarding `CNc1nc(Nc2ccc(C(=O)N3CCOCC3)cc2OC)ncc1Cl`, the Potency entry in experiment [1], in experiment [3], in experiment [4], in [10], in [11] and in experiment [12] was “inactive” throughout. For the same compound, the Potency result in experiment [8] and in experiment [14] was “inactive” each time. Further, the call in experiment [2] was inactive. In addition, the Potency in experiment [13] is 20.9 µM (active); in experiment [9], 14.8 µM (active).
Regarding `COc1nc(C)cnc1NS(=O)(=O)c1cccnc1-c1ccc(-c2nnco2)cc1`, the Potency result in [1], in experiment [3], in experiment [15], in experiment [13], in [16] and in experiment [7] was “inactive” throughout. Moreover, the Potency entry in [8] is “inactive”. In addition, the call in experiment [2] was inactive. The Potency in experiment [17] is 1.87 µM (active).
Take `O=C(CO)N1CCC(c2[nH]nc(-c3ccc(Cl)cc3)c2-c2ccncn2)CC1`: the Potency result in [1], in experiment [3], in experiment [4], in experiment [15], in experiment [10] and in experiment [18] was “inactive” in each case. Further, the Potency entry in experiment [11], in experiment [12], in experiment [16], in [8], in experiment [14] and in experiment [19] was “inactive” in each case. The outcome in experiment [2] was inactive. Also, the Potency in experiment [7] is 11.8 µM (active); in experiment [17], 1.66 µM (active); in [9], 0.935 µM (active).
With `COc1cc2nccc(Oc3ccc(NC(=O)Nc4cc(C)on4)c(Cl)c3)c2cc1OC`, the Potency entry in experiment [1] and in experiment [19] was “inactive” each time. Also, the outcome in experiment [2] was inactive. Moreover, the Potency in [3] was 20.9 µM (active); in [4], 18.7 µM (active); in experiment [15], 13.2 µM (active); in experiment [10], 4.18 µM (active); in experiment [5], 6.62 µM (active); in experiment [12] it was 3.72 µM (active). Moreover, the Potency in [7] is 23.5 µM (active); in experiment [17] it was 26.4 µM (active); in experiment [14], 20.9 µM (active); in experiment [9], 23.5 µM (active).
As to `Cc1nc2c([nH]1)CCN(C(=O)c1ccc(NC(=O)c3ccccc3-c3ccccc3)cc1)c1ccccc1-2`, the Potency entry in experiment [1], in experiment [15], in [16], in [17] and in experiment [19] was “inactive” in each case. Besides, in experiment [2], the compound was classed as inactive. The Potency in experiment [10] is 18.7 µM (active).
As for `COc1cc2ncnc(Nc3cc(Br)c(O)c(Br)c3)c2cc1OC`, the Potency entry in [1] is “inactive”. The result in experiment [2] was inactive. The Potency was 0.003 µM (active) in [15]; 1.32 µM (active) in experiment [18]; 0.935 µM (active) in experiment [13]; 0.148 µM (active) in experiment [7]; 41.8 nM (active) in experiment [8]; 0.0019 µM (active) in experiment [9].
`C[C@@]1(c2cc(-c3cncnc3)c(F)cc2F)CCSC(N)=N1`: the Potency entry in [1], in [4], in experiment [15], in [18] and in experiment [9] was “inactive” in each case. Also, in experiment [2], the call was inactive. Further, the Potency in [10] was 14.8 µM (active); in [5], 0.059 µM (active); in experiment [11], 2.35 µM (active); in experiment [6] it was 3.32 µM (active); in [13], 23.5 µM (active).
As for `CN(C)c1nc(Cc2ccc(NC(=O)c3ccc(C(F)(F)F)cc3)cc2)nc(N(C)C)c1CC(=O)O`, the Potency entry in [1], in experiment [4], in [15], in experiment [10], in [18] and in [5] was “inactive” throughout. Moreover, the Potency entry in [11], in experiment [12], in experiment [6], in [13], in experiment [16] and in experiment [7] was “inactive” throughout. The Potency result in [8], in experiment [19] and in experiment [9] was “inactive” each time. Besides, in experiment [14], the Potency is 10.5 µM (active).
On to `CCN(CCO)CCCOc1ccc2c(Nc3cc(CC(=O)Nc4cccc(F)c4)[nH]n3)ncnc2c1`, for which the Potency result in experiment [1], in experiment [3], in experiment [15], in [11], in experiment [12] and in [6] was “inactive” throughout. Besides, the Potency result in experiment [13] and in experiment [14] was “inactive” each time. Also, the Potency in [10] was 0.187 µM (active); in experiment [7], 0.0743 µM (active); in [19] it was 8.3 nM (active); in experiment [9], 0.209 µM (active).
Regarding `COc1nccc(-c2c(-c3ccc(F)cc3)ncn2C2CCNCC2)n1`, the Potency entry in [1], in experiment [10], in experiment [11], in experiment [12] and in experiment [14] was “inactive” in each case. In experiment [2], the compound was classed as inactive. The Potency is 10.5 µM (active) in experiment [7], 1660 nM (active) in [8] and 20.9 µM (active) in [9].
With `CCN1C[C@H](C)n2c(c(O)c3c(=O)n(Cc4ccc(F)c(Cl)c4)nc(C(=O)NC)c32)C1=O`, the Potency result in experiment [1], in experiment [18], in [5], in experiment [12], in [6] and in experiment [13] was “inactive” in each case. Besides, the Potency result in [16], in experiment [7], in experiment [8] and in experiment [19] was “inactive” each time. Moreover, the result in [2] was inactive. For the same compound, in [11], the Potency is 0.0066 µM (active).
Take `Cc1ccccc1C(C(=O)NC1CCCCC1)N(C(=O)CNc1ccc(C#N)cc1)c1cccc(F)c1` (centres undefined): the Potency entry in experiment [1], in experiment [11], in experiment [12], in experiment [13], in [7] and in experiment [8] was “inactive” in each case. The Potency entry in experiment [14] was “inactive”. Further, the outcome in [2] was inactive. For the same compound, the Potency in experiment [9] was 2.96 µM (active).
In the case of `C[C@@H](N)c1ccc(C(=O)Nc2ccnc3[nH]ccc23)cc1`, the Potency entry in experiment [1] is “inactive”. The Potency in [3] was 26.4 µM (active); in experiment [4] it was 26.4 µM (active); in experiment [15], 23.5 µM (active); in [10], 23.5 µM (active); in experiment [5], 26.4 µM (active); in experiment [6] it was 20.9 µM (active). The Potency is 13.2 µM (active) in experiment [16], 20.9 µM (active) in experiment [7] and 20.9 µM (active) in [17].
As to `CCN1CCN(c2ccc(Nc3cc(N(C)C(=O)Nc4c(Cl)c(OC)cc(OC)c4Cl)ncn3)cc2)CC1`, the Potency entry in experiment [1], in experiment [10], in experiment [18], in experiment [11], in experiment [12] and in [13] was “inactive” in each case. Moreover, the Potency result in experiment [8] and in experiment [19] was “inactive” throughout. For the same compound, the Potency in experiment [3] was 18.7 µM (active); in experiment [4], 0.0093 µM (active); in [14] it was 18.7 µM (active); in experiment [9], 16.6 µM (active).

Source of the values: PubChem BioAssay (NCATS).
